Compound activity deposited in PubChem by NMMLSC.
Only some compounds are listed: those with a hit (about 2.5% of all), similar ones and a draw of the others.
GRK2 inh: blocks RNA aptamer binding to human GRK2; P25098; bead flow cytometry, FAM-aptamer displacement from GRK2; inhibition of aptamer binding, % at 10 µM; actives 0.59% (n = 330,000);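 active means inhibition of aptamer binding above 40%, roughly 3 SD of noise, on plates passing a quality check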;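 further: median bead fluorescence of bound FAM aptamer so fluorescent compounds give negative values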
Target sequence (P25098 whole entry, looked up): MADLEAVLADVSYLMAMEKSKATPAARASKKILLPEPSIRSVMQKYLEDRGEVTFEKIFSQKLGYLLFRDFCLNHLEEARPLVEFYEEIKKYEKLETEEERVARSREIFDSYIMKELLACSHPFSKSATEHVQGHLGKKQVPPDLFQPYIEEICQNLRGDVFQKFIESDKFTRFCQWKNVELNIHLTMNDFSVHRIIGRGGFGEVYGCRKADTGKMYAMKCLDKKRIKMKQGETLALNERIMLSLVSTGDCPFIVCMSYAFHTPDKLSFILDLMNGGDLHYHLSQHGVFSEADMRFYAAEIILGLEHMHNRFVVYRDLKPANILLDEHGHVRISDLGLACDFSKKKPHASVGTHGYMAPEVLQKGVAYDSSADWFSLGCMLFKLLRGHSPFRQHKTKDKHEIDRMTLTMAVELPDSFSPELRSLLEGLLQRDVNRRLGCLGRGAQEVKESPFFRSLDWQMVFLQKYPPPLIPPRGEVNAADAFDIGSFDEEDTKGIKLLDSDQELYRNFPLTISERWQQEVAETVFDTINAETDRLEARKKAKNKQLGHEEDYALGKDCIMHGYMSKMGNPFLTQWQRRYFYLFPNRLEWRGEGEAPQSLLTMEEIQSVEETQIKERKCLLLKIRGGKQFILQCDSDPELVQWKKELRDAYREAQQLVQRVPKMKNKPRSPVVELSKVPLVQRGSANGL
MEKK2 WT-MEK5: raises or lowers MEK5 binding to wildtype human MEKK2 PB1 domain; Q9Y2U5; bead flow cytometry, Alexa488-MEK5 binding to MEKK2 WT; actives lie on both sides; binding response (% of control), % at 10 µM; actives 1.1% (n = 290,000); AID 1531; in the data active means binding response below about 67% or above about 130%
MEKK3 PB1 HTS: MEKK3-MEK5 PB1 interaction, increase or decrease; actives 1.4% (n = 290,000); AID 1529; binding response (% of control), % at 10 µM; bead-based flow cytometry, Alexa488-MEK5 binding to MEKK3; actives lie on both sides; 0 = blocked by unlabeled MEK5, 100 = vehicle;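 active means binding response more than 3 SD above or below the average of its plate-row segment, actives on both sides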;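 further: Alexa488 bead fluorescence after subtracting the streptavidin-only scavenger bead signal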
MEKK2mut PB1 HTS: signal of MEK5 binding to mutant human MEKK2 PB1 domain; bead flow cytometry, Alexa488-MEK5 binding to MEKK2 mutant; percent response, % at 10 µM; actives 0.35% (n = 290,000); AID 1530; in the data active means percent response above about 24%, passing the limit was not always enough
MEKK2wt confirm: raises or lowers MEK5 binding to wildtype human MEKK2, retest | bead flow cytometry, Alexa488-MEK5 binding to MEKK2 WT; actives lie on both sides | shares compounds with MEKK3 PB1 HTS | binding response (% of control), % at 10 µM | AID 1892 | actives 2.4% (n = 5,900); in the data active means binding response below about 16% or above about 210%; inactive means in between
MEKK2mut-MEK5: signal of MEK5 binding to mutant human MEKK2, retest; AID 1893; shares compounds with MEKK3 PB1 HTS; percent response, % at 10 µM; bead flow cytometry, Alexa488-MEK5 binding to MEKK2 mutant; actives 2% (n = 5,900); in the data active means percent response mostly above about 71%, no sharp cut-off; inactive means mostly below about 38%;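 further: higher means compound restores mutant binding toward wildtype level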
MEKK3 confirm: confirmation of inhibitors of MEK5 binding to human MEKK3. shares compounds with MEKK3 PB1 HTS. bead flow cytometry, Alexa488-MEK5 binding to MEKK3; active compounds read low. binding response (% of control), % at 10 µM. actives 1.8% (n = 5,900). AID 1894;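 active means binding response below 72% of control, or above a set upper limit, though filed actives all read lower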;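 further: 100% = DMSO only wells and 0% = binding blocked by excess unlabeled MEK5; lower values mean stronger disruption of MEK5 binding to MEKK3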
Active calls of the source: *; [ ] = dose if it differs, or a comment.

Results for O=S(=O)(Nc1ccc(-n2cnnn2)cc1)c1cccs1 ?
GRK2 inh: 0.0

How did O=C(COC(=O)CCC(=O)c1cccs1)Nc1ccccc1[N+](=O)[O-] do in these assays?
GRK2 inh: 0.0; MEKK2 WT-MEK5: 85.0; MEKK3 PB1 HTS: 76.0; MEKK2mut PB1 HTS: -7.0

Results for COCC(=O)N1CCC(Oc2ccc(C(=O)NCCc3ccncc3)cc2)CC1 ?
GRK2 inh: 0.0; MEKK2 WT-MEK5: 610.0*; MEKK3 PB1 HTS: 128.0*; MEKK2mut PB1 HTS: active; MEKK2wt confirm: 107.0; MEKK2mut-MEK5: 3.0; MEKK3 confirm: 106.0

Results for Cc1oc(-c2ccccc2F)nc1CS(=O)(=O)CC(=O)NCCCN1CCc2ccccc2C1 ?
GRK2 inh: 0.0; MEKK2 WT-MEK5: 149.0*; MEKK3 PB1 HTS: 113.0; MEKK2mut PB1 HTS: 21.0; MEKK2wt confirm: 132.0; MEKK2mut-MEK5: 11.0; MEKK3 confirm: 105.0

Results for O=C(O)C1CCN(c2ccc(Cl)nn2)CC1 ?
GRK2 inh: 0.0; MEKK2 WT-MEK5: 84.0; MEKK3 PB1 HTS: 99.0; MEKK2mut PB1 HTS: -9.0

How did COc1ccc(Cl)cc1NC(=O)CNc1ccccc1CN(C)C1CCCCC1 do in these assays?
GRK2 inh: 0.0; MEKK2 WT-MEK5: 154.0*; MEKK3 PB1 HTS: 106.0; MEKK2mut PB1 HTS: 36.0; MEKK2wt confirm: 156.0; MEKK2mut-MEK5: 34.0; MEKK3 confirm: 114.0

How did COC(=O)CSc1nc(-c2ccccc2)cc(-c2ccco2)c1C#N do in these assays?
GRK2 inh: 1.0; MEKK2 WT-MEK5: 123.0; MEKK3 PB1 HTS: 125.0*; MEKK2mut PB1 HTS: 5.0; MEKK2wt confirm: 106.0; MEKK2mut-MEK5: 4.0; MEKK3 confirm: 106.0

How did C=CCNC(=O)CSc1ncc2c(n1)-c1c(csc1SC)CC2 do in these assays?
GRK2 inh: 0.0; MEKK2 WT-MEK5: 101.0; MEKK3 PB1 HTS: 102.0; MEKK2mut PB1 HTS: 7.0

How did CO/N=C/NC(=O)c1c(OC)ccnc1Oc1ccccc1 do in these assays?
GRK2 inh: 0.0; MEKK2 WT-MEK5: 101.0; MEKK3 PB1 HTS: 100.0; MEKK2mut PB1 HTS: 3.0

Results for COc1ccc(CCNC(=O)COc2ccc([N+](=O)[O-])cc2)cc1 ?
GRK2 inh: 1.0; MEKK2 WT-MEK5: 99.0; MEKK3 PB1 HTS: 98.0; MEKK2mut PB1 HTS: 0.0

What do the screens show for `CS(=O)(=O)N(CC(=O)NCc1ccc2c(c1)OCO2)C1CCCCC1`?
GRK2 inh: 2.0; MEKK2 WT-MEK5: 117.0; MEKK3 PB1 HTS: 136.0*; MEKK2mut PB1 HTS: 1.0; MEKK2wt confirm: 105.0; MEKK2mut-MEK5: 1.0; MEKK3 confirm: 106.0

Results for CCOc1ccccc1C1CC(c2cccs2)=NN1S(C)(=O)=O (stereo not given) ?
GRK2 inh: 8.0; MEKK2 WT-MEK5: 76.0; MEKK3 PB1 HTS: 2.0*[inhibitor]; MEKK2mut PB1 HTS: -5.0; MEKK2wt confirm: 89.0; MEKK2mut-MEK5: -7.0; MEKK3 confirm: 89.0

Results for S=C(Nc1ccc(Cl)c(Cl)c1)NC1CCN(Cc2ccccc2)CC1 ?
GRK2 inh: 0.0; MEKK2 WT-MEK5: 168.0*; MEKK3 PB1 HTS: 111.0; MEKK2mut PB1 HTS: 34.0*; MEKK2wt confirm: 171.0; MEKK2mut-MEK5: 35.0; MEKK3 confirm: 110.0

What do the screens show for `CCC1CCCCN1S(=O)(=O)c1ccc(C(=O)N(CCCN(C)C)c2nc3cc4c(cc3s2)OCO4)cc1` (stereo not given)?
GRK2 inh: 0.0; MEKK2 WT-MEK5: 156.0*; MEKK3 PB1 HTS: 109.0; MEKK2mut PB1 HTS: 24.0*; MEKK2wt confirm: 144.0; MEKK2mut-MEK5: 31.0; MEKK3 confirm: 106.0

Results for NS(=O)(=O)c1cccc(NC(=O)CN2CCc3ccccc32)c1 ?
GRK2 inh: 3.0; MEKK2 WT-MEK5: 21.0*[inhibitor]; MEKK3 PB1 HTS: 98.0; MEKK2mut PB1 HTS: 18.0; MEKK2wt confirm: 84.0; MEKK2mut-MEK5: -18.0; MEKK3 confirm: 90.0
